Compound activity from PubChem BioAssay.
tim10-1 inh: tim10-1 yeast growth inhibition; S. cerevisiae tim10-1 ts strain growth, BacTiter-Glo, 24 h; inhibition, % at 20 µM; 330,000 compounds, 2.2% hits; AID 463190;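 active = inhibition of at least 40%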;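 note: mutant grown at 25 °C; 0% = DMSO wells with yeast and 100% = wells holding no yeast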
PfHsp90 yeast 2: reduces growth (ATP signal) of yeast expressing P. falciparum Hsp90; S. cerevisiae expressing PfHsp90, BacTiter-Glo ATP, 48 h; yeast lacking PDR1 and PDR3 efflux regulators; inhibition, % at 9.4 µM; 310,000 compounds, 0.32% hits; AID 504621;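 active = every replicate shows inhibition above about 80%, whatever the replicate mean, limit read from the data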;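 note: 0% = DMSO neutral controls and 100% = 20 µM radicicol positive controls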
TIM10 inh: inhibits growth of TIM10 yeast strain; S. cerevisiae TIM10 strain growth, BacTiter-Glo luminescence, 24 h; inhibition, % at 10 µM; 330,000 compounds, 1.4% hits; AID 463195;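 active = inhibition of 40% or more at the single tested concentration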;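 note: wild-type TIM10 isogenic control strain grown at permissive 25 °C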
tim23-1 inh: growth inhibitors of tim23-1 mutant yeast; S. cerevisiae tim23-1 growth, BacTiter-Glo luminescence, 24 h; inhibition, % at 20 µM; 330,000 compounds, 1.3% hits;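 active = growth inhibition of the mutant yeast at or above 50%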;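 note: temperature-sensitive mutant grown at 25 °C; plate controls were DMSO-treated mutant yeast for no effect and medium wells lacking yeast for full effect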
SKKanGAS inh: inhibitors of SKKanGAS S. pyogenes growth in kanamycin (SK-promoter or general growth effect) | BacTiter-Glo, 6 h | inhibition, % at 7.5 µM | 300,000 compounds, 1.3% hits | AID 1662;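 active = mean replicate score, as percent of positive control median, at least 50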;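 note: strain carries kanamycin resistance gene driven by streptokinase promoter and grows in 40 µg/ml kanamycin; loss of luminescence reflects streptokinase promoter inhibition or plain growth inhibition; 0% = median of DMSO wells and 100% = positive control at its reference dose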
tim10-1 confirm: confirmation of tim10-1 mutant yeast growth inhibitors; inhibition, % at 20 µM; 7,400 compounds, 56% hits; S. cerevisiae tim10-1 ts strain growth, BacTiter-Glo, 24 h; shares compounds with tim10-1 inh;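 active = inhibition of yeast growth at or above a set limit in either of two repeat tests at 20 µM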;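 note: tim10-1 mutant grown at permissive 25 °C to find synthetic lethal compounds; 0% = DMSO yeast wells and 100% = medium wells without yeast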
TIM10 conf: TIM10 yeast growth inhibition, confirmed | shares compounds with TIM10 inh | S. cerevisiae tim10 strain growth, BacTiter-Glo luminescence, 24 h | inhibition, % at 10 µM | 4,600 compounds, 63% hits | AID 463215;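 active = inhibition of yeast growth at or above a set limit in either of two replicates at 10 µM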;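 note: this counterscreen used the strain with wild-type TIM10; 0% = yeast with DMSO and 100% = medium wells lacking yeast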
tim23-1 confirm: tim23-1 yeast growth inhibition, confirmed; shares compounds with tim23-1 inh; S. cerevisiae tim23-1 growth, BacTiter-Glo luminescence, 24 h; inhibition, % at 20 µM; 4,400 compounds, 83% hits;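 active = inhibition above about 39% in either of two replicate wells at 20 µM, limit read from the data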;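 note: temperature-sensitive tim23-1 mutant grown at 25 °C; 0% = DMSO wells with yeast and 100% = medium wells without yeast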
Numbers without * were called inactive; . = no result shown. Hits are enriched below; roughly 4.4% of the tested compounds scored in any of these assays.

SMILES	tim10-1 inh	PfHsp90 yeast 2	TIM10 inh	tim23-1 inh	SKKanGAS inh	tim10-1 confirm	TIM10 conf	tim23-1 confirm
COc1ccccc1-c1nc2s/c(=C\c3cccs3)c(=O)n2n1	63.9*	-13.7	57.3*	77.6*	21.8	29.1	-17.9	76.3*
COC(=O)c1ccc(Cl)c(NC(=O)NC23CC4CC(CC(C4)C2)C3)c1	24.7	9.3	26.2	23.8	6.2	.	.	.
O=C1C=C(c2ccc(C(=O)O)cc2)C[C@@H](c2ccc(F)cc2)C1	14.9	14.8	4.3	11.2	.	.	.	.
COc1ccc(C(=O)On2c(-c3ccc(Br)cc3)nc3ccccc3c2=O)cc1	57.1*	2.1	74.1*	61.0*	19.4	51.9*	74.0*	79.0*
Cc1ccccc1/C(N)=N/OC(=O)c1cccs1	61.4*	26.9	70.0*	67.7*	-3.5	50.4*	-11.4	48.2*
CCCC[n+]1c2ccccc2cc2ccccc21	71.3*	-14.0	73.9*	65.0*	-9.6	70.4*	69.3*	64.0*
COC(=O)Cc1c(C)[nH]n(-c2cc(Cl)cc(Cl)c2)c1=O	45.0*	-1.5	30.4	70.0*	22.0	37.2*	.	63.1*
COc1cc(C(=O)NNC(=O)c2ccc3c(c2)OCCO3)cc(OC)c1OC	2.9	-43.4	1.4	5.8	.	.	.	.
O=C(Nc1sc2c(c1C(=O)c1ccccc1)CCCC2)c1cccnc1	18.3	-5.2	13.9	43.6	-8.3	.	.	.
O=C1NC(=O)C2(C=C(c3ccccc3)C(O)(c3ccccc3)C2)N1 (stereo unspecified)	.	-17.3	.	.	.	.	.	.
COc1ccc(CNC(=O)CN2CCN(S(=O)(=O)c3ccccc3)CC2)cc1	19.9	.	13.6	24.6	.	.	.	.
CN(C)c1ccc(C(=O)N/N=C/c2cc(Br)cc(Br)c2O)cc1	25.0	.	38.9	31.7	35.0	.	.	.
O=C(Nc1ccccc1Cl)c1cc[n+]([O-])cc1	10.0	-3.5	13.9	1.4	2.7	.	.	.
O=C(CCSc1ccccc1Cl)Nc1cccc([N+](=O)[O-])c1	55.7*	13.3	51.7*	53.7*	-4.4	50.2*	28.9	62.2*
O=C1/C(=C/c2ccncc2)SC(=S)N1N1CCOCC1	55.8*	-1.3	57.6*	68.9*	2.3	50.0*	55.1*	47.8*
CCOC(=O)c1c(Nc2ccccc2OCCOC)n[nH]c1C	14.1	-6.7	11.8	26.0	-4.5	.	.	.
Nc1nn2cc(-c3ccc(Br)cc3)nc2c2ccccc12	40.8*	-3.4	59.5*	77.2*	25.5	65.1*	65.0*	82.5*
O=C(N/N=C/c1ccc([N+](=O)[O-])o1)c1ccc2c(c1)OCO2	63.9*	25.2	63.7*	78.7*	3.5	59.5*	51.8*	23.5
COc1ccc(-c2nc(-c3ccccc3)c(-c3cccs3)[nH]2)cc1OC	41.0*	-8.2	34.1	54.7*	-14.7	33.8*	.	63.0*
CCCn1c(/C=N/Nc2nc3ccccc3[nH]2)nc2ccccc21	.	-10.0	.	.	.	.	.	.
CCCC1Cc2nc(Cl)c(C#N)cc2CO1 (stereo unspecified)	14.7	.	8.2	10.5	6.4	.	.	.
O=C(c1ccccc1)C1C(c2ccccc2)C1[N+](=O)[O-] (stereo unspecified)	4.2	-46.6	-2.5	8.9	-2.3	.	.	.
CCOC(=O)C(=CNNc1cccc(Cl)c1)C(=O)OCC	41.1*	17.9	26.6	54.8*	-13.3	53.4*	.	71.8*
O=C(ONC1=NCCCCC1)c1cccc([N+](=O)[O-])c1	60.6*	-6.0	82.3*	78.0*	6.9	37.7*	89.7*	68.8*
Cc1ccc(S(=O)(=O)N2CCOCC2)cc1C(=O)NCCN1C(=O)S/C(=C\c2ccccc2Cl)C1=O	16.8	13.9	25.4	4.0	-5.2	.	.	.
SMILES	tim10-1 inh	PfHsp90 yeast 2	TIM10 inh	tim23-1 inh	SKKanGAS inh	tim10-1 confirm	TIM10 conf	tim23-1 confirm
COC(=O)CC(N)c1ccc(Br)cc1 (stereo unspecified)	6.8	-2.6	-6.5	12.0	-12.4	.	.	.
COCC(=O)Nc1sc2c(c1C(=O)OC)CCCC2	30.1	13.9	12.3	35.5	-4.4	.	.	.
CN(C)c1ccc(/C=C(/C(=O)c2ccc(Cl)cc2Cl)n2cncn2)cc1	52.8*	-8.4	51.0*	54.2*	5.1	40.7*	-26.4	56.2*
Cc1cccc(C(=O)O/N=C(\N)c2cccc([N+](=O)[O-])c2)c1	73.9*	5.4	57.9*	52.8*	-0.1	80.4*	48.6*	50.5*
COc1ccccc1CN(Cc1nc2ccccc2c(=O)[nH]1)C(=O)Nc1ccc(C)cc1	42.8*	-10.6	55.2*	59.4*	4.9	38.2*	40.3*	51.3*
COc1ccc(C(=O)N/N=C\c2coc3ccc(C)cc3c2=O)cc1	20.2	-8.8	27.7	43.3	-0.1	.	.	.
CCOc1cc(O)c(-c2[nH]ncc2-c2nc(C)cs2)cc1CC	21.5	-17.1	32.4	18.3	-7.2	.	.	.
O=C1OC(c2ccccc2)(c2cc(Br)ccc2O)c2ccccc21 (stereo unspecified)	.	-114.8	.	.	.	.	.	.
Cc1nn2c(-c3ccccc3)nnc2c2ccccc12	27.2	.	32.0	35.4	.	.	.	.
O=Nc1ccc(NOC(=O)c2ccccc2)cc1	43.7*	2.0	45.9*	59.4*	-10.9	53.8*	52.9*	70.1*
C[C@@H]1CCCCCCCCC(=O)OCCN1C(=O)OC(C)(C)C	10.0	10.9	0.0	30.6	.	.	.	.
Cc1c(Cl)cccc1NC(=S)NCc1ccccc1Cl	37.8	0.3	8.6	24.9	6.7	.	.	.
O=C1CCC([N+](=O)[O-])C(c2ccc(-c3ccccc3)cc2)N1 (stereo unspecified)	11.2	-9.7	2.9	-3.7	-4.2	.	.	.
COc1ccccc1C1CC(c2ccccc2)=NN1C(=O)c1ccccc1 (stereo unspecified)	41.8*	-4.2	39.0	62.2*	0.8	45.5*	.	52.5*
COC1(C)CC2C(CC1OC(=O)c1cc([N+](=O)[O-])cc([N+](=O)[O-])c1)C2(C)C (stereo unspecified)	60.0*	-6.7	63.3*	65.0*	-1.1	61.0*	62.0*	68.0*
Cc1nc(-c2ccc(NC(=O)c3ccco3)cc2)cs1	50.9*	51.2	42.9*	67.5*	18.4	22.0	49.5*	66.7*
Cc1c(Cc2ccccc2)c(NCCN(C)C)n2c(nc3ccccc32)c1C#N	47.9*	110.7*	69.0*	57.5*	-2.9	56.8*	80.2*	69.5*
CCOC(=O)N1CCN(C2CCCN(C(=O)c3cccc(Cl)c3)C2)CC1 (stereo unspecified)	8.5	12.4	-1.5	16.3	10.8	.	.	.
